Test results taken from PubChem BioAssay (NCI).
The panel holds about 79,000 compounds, 15% with a hit somewhere; the sample as a whole holds those more often. Unmarked numbers belong to inactive results. The source made the active and inactive calls. Cut-off read from the data, not from the text of the source: active = growth inhibition above about 70%; inactive = the rest.

assay: NCI Yeast Anticancer Drug Screen. Data for the sgs1 mgt1 strain (AID 161);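 note: 0% = growth of cultures given vehicle only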; conditions: S. cerevisiae sgs1 mgt1 strain, at 50.0 µM, hits give high values
Method in brief: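 Growth of a repair-deficient yeast mutant was monitored after compound treatment and expressed as inhibition relative to vehicle-treated cultures.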

Structure (SMILES)	growth inhibition
Cc1cccc(C(C)C)c1NC(=O)/C(Cc1c([N+](=O)[O-])cccc1[N+](=O)[O-])=N/NC(=O)CC#N	13.8%
NC1CC(=O)C(CC2C(=O)CC(N)CC2=O)C(=O)C1 (centres undefined)	3.35%
CC(C)c1ccc(/C=C2\CCC/C(=C\c3ccc(C(C)C)cc3)C2=O)cc1	9.5%
COc1cc(OC)c(OC)cc1/C=C/c1cc[n+](C)c2ccccc12	11.6%
O=C(NO)c1c(F)c(F)c(C(=O)NO)c(F)c1F	4%
COc1cc(/C=N/N=C(\N)NO)cc(Cl)c1O	-27.3%
[N-]=[N+]=NC(=O)c1cccc2c1Cc1ccccc1-2	-4.05%
O=[S@]1Nc2cc(N=Nc3ccccc3)ccc2S1	0.15%
Nc1ccc2c(c1)Cc1c-2cc(Br)c(N)c1Br	9.5%
N#C/C(=C\c1ccccn1)c1ccc(Cl)cc1	11.5%
CC1(C)C2CCC(I)(C2)C1I (centres undefined)	-17.3%
CC1=Nc2ccccc2NC2(C1)C(C1COC(C)(C)O1)OC1OC(C)(C)OC12 (centres undefined)	20.3%
COc1ccccc1NC(=O)C1=C(C)NC(C)=C(C(=O)Nc2ccccc2OC)C1c1c(Cl)cccc1Cl	-11.8%
CN(C)CCOC(=O)COc1ccc(Cl)cc1	9.9%
Cc1ccc(C(C)(O)C2CC2)cc1 (centres undefined)	-18.4%
CCCCCCCCCCCCCCCCCCCOc1ccc(OCCCCCCCCCC)cc1	24.6%
COC(C)C(NC=O)C(=O)O (centres undefined)	7.45%
Nc1cc(Cl)c(I)c(Cl)c1	5.05%
O=C1N=C2SC(=S)NC(=S)N2NC12c1ccccc1-c1ccccc12	31%
CC1C(=O)CCC2C1(C)CCC1C2(C)CCC2(C)C3CC(C)(C)CCC3(C)CCC12C (centres undefined)	17.4%

Structure (SMILES)	growth inhibition
O=C(/C=C/c1ccc(Cl)c(Cl)c1)c1ccc2ccccc2c1	-3.7%
CC(=O)CC(=O)CC(C)C.CC(=O)CC(=O)CC(C)C.[Cu]	6.25%
C/C=C1\CN2CCc3c([nH]c4ccccc34)C2C=C1CCO (centres undefined)	-26.4%
C=CCCCC(C#N)c1ccc2c(c1)OCO2 (centres undefined)	-4.85%
C[N+](C)(C)C1CC([N+](C)(C)C)C2c3ccccc3C21 (centres undefined)	1.95%
COc1cc(C(=O)O)cc(O)c1OC	-2.85%
CC(O)CN(CC(C)O)c1ccc2c(c1)Cc1ccccc1-2 (centres undefined)	13.8%
CCCNS(C)(=O)=O	10.2%
CC1(c2ccncc2)NC(=O)NC1=O (centres undefined)	10.3%
CC1=C(C)CC2(CC1)C(=O)C1(CCC(C)=C(C)C1)C2=O (centres undefined)	-2.8%
CC1CCOCO1 (centres undefined)	-1.05%
O=C(Nc1ccccc1)C1CC2C=CC1C2 (centres undefined)	4%
CC1(C)OCC2OC(n3cnc4c(N)nc(Cl)nc43)C(OS(C)(=O)=O)C2O1 (centres undefined)	-13.2%
CC1(C)CC[C@]2(C(=O)O)[C@H](O)C[C@]3(C)C(=CC[C@@H]4[C@@]5(C)CC[C@H](OC6OC(C(=O)O)C(O)C(O)C6O)C(C)(C)[C@@H]5CC[C@]43C)[C@@H]2C1 (some centres undefined)	94.3% (active)
O=C(NO)/C(CC(=O)c1ccc(O)cc1)=N\O	-6.9%
N#CC(C#N)=CNC(=S)Nc1ccc(Cl)c(Cl)c1	47.6%
CCOC(=O)C(CC(Nc1ccccc1)(c1ccccc1)c1ccccc1)c1ccccc1 (centres undefined)	4.65%
Cc1cc(N(CCC#N)CCC#N)ccc1/C=C1N=C(/C=C\c2ccccc2)OC\1=O	5.5%
COc1ccc(OC)c(NC(=O)CCCC(=O)C(C#N)c2ccccc2C)c1 (centres undefined)	-3.15%
